Experimental data: PubChem BioAssay (NCATS)
Inconclusive results are not listed. Calls of active or inactive are those of the source. The call rests on the fitted dose curve; in most records, active means well fitted inhibition curve with a large enough effect; inconclusive means small, poorly fitted or top-dose-only effect, or effect the other way; inactive means flat fitted curve, though single readings scatter.

Assay: qHTS for Inhibitors of Plasmodium falciparum (CP250) proliferation (AID 504320)
Conditions: P. falciparum CP250 in erythrocytes, SYBR Green DNA, 72 h; series mostly up to 6.7 µM; activity change, negative = inhibition: at the top concentration
Text: Plasmodium falciparum is a virulent malarial parasite that kills 1-2 million people worldwide each year. Malaria not only inflicts tremendous suffering and morbidity on the human population, but has dramatically influenced the course of civilization with profound sociological and economic implications (Shah, S. 2010). Transmitted by mosquitoes, the sporozoite form of the parasite enters the blood stream to infect hepatocytes, where they become merozoites that infect red blood cells (erythrocytes). Within erythrocytes, merozoites begin a […] cycle of growth and division, after which the parasite is released to infect new red blood cells. Gametocytes, which form within erythrocytes as well, circulate in the bloodstream and are ingested by the mosquito, thereby completing the life cycle (see CDC website). To profile malarial lines for differential chemical responses and to identify inhibitors of malarial growth, an assay that measures P. falciparum growth and replication within erythrocytes was employed. This assay uses a DNA binding fluorescent dye (SYBR Green) to detect parasite DNA following cell lysis. Because mature erythrocytes lack DNA, only Plasmodium-derived DNA is detected. The P. falciparum line cp250, derived from a malarial isolate from Cambodia, (Mu, J., et al. 2010) was added to the panel of lines, Dd2, HB3, 7G8 and GB4 in this study. Laboratory of Assay Development and Screening Technology [ADST] and NIH Chemical Genomics Center [NCGC] Boston University, Chemistry Department, Center for Chemical Methodology and Library Development [CMLD-BU] NIH National Institute of Allergy and Infectious Diseases [NIAID]
ADST Assay Protocol Summary: The 1536-well SYBR Green viability assay was based on the method of Bennett et al (2004) and described previously in 1536-well format (Yuan J., et al. 2009). For screening 3 ul culture medium was dispensed into 1536 well black clear bottom plates (Aurora Biotechnologies) using a Multidrop Combi (Thermo Fisher Scientific Inc.), 23 nL compounds in DMSO were added by a pin transfer (Cleveland, P.H. and Koutz, P.J, 2005) using a pin tool-based delivery system (Kalypsys), and 5 ul of erythrocytes infected with P. falciparum one of five lines (cp250, Dd2, HB3, 7G8 or GB4, 0.3% parasitemia, 2.5% hematocrit final concentration) were added. The plates were incubated at 37C in a humidified incubator in 5% CO2 for 72 h, and 2 ul lysis buffer (20 mM Tris HCl, 10 mM EDTA, 0.16% saponin, 1.6% triton X, 10X SYBR Green I (supplied as 10,000X final concentration by Invitrogen) was added to each well. The plates were mixed for 25 sec with gentle shaking and incubated overnight at room temperature in the dark. The following morning, fluorescence intensity at 485(14) nm excitation and 535(25) nm emission wavelengths was measured on an EnVision (Perkin Elmer) plate reader. Plate reads were normalized relative to the control inhibitor (0.29 uM artemisinin) and vehicle (DMSO) wells present on each plate and then corrected by an algorithm using vehicle-only control plates at the beginning and end of the compound plate stack. References Shah, S. (2010). The Fever: how malaria has ruled humankind for 500,000 years. New York, Sarah Crichton Books. CDC web site, http://www.cdc.gov/malaria/about/biology/index.html Mu, J., Myers, R.A., Jiang, H., Liu, S., Ricklefs, S., Waisberg, M., Chotivanich, K., Wilairatana, P., Krudsood, S., White, N.J., et Plasmodium falciparum genome-wide scans for positive selection, recombination hot spots and resistance to antimalarial drugs Nature Genetics 2010, 42, pp 268-271 Bennett TN, Paguio, M., Gligorijevic, B., Seudieu, C., Kosar, A. D., Davidson, E., and Roepe, P. D. Novel, rapid, and inexpensive cell-based quantification of antimalarial drug efficacy Antimicrobial Agents Chemother. 2004, 48(5): pp 1807-10 Yuan J, Johnson RL, Huang RL, Wichterman J, Jiang HY, Hayton K, Fidock DA, Wellems TE, Inglese J, Austin CP, Su XZ. […]

Activity change, negative = inhibition, inactive:
O=C1C2=C(C(=O)c3ccccc31)[C@H]1O[C@](CCCCN3C(=O)c4ccccc4C3=O)(Cc3ccccc31)O2 -18.3%
C=CC[C@@](C(C)=O)(C(=O)OC)[C@@H](NC(=O)OC(C)(C)C)c1ccccc1 4.98%
C=CC[C@@H]1C=C[C@@H](Oc2ccc(OC)cc2)[C@H](COC(=O)c2ccc(Br)cc2)O1 1.36%
COc1ccc2c(c1)[C@@]1(OCCC=C[C@@H]1C)C(=O)N2Cc1ccc(F)cc1 -12.1%
C[C@@H](c1ccccc1)N1C(=O)[C@@H]2[C@H]3[C@H](O)[C@H](O)CC(=NOC[C@@H](O)COCc4ccco4)[C@H]3CC[C@H]2C1=O 4.12%
COC(=O)C1=C(C)N(Cc2ccccc2)C(=NCc2ccccc2)NC1c1ccccc1 (stereo not given) -19%
COC(=O)CC=C[C@@H](C)[C@H](NC(=O)OCC(Cl)(Cl)Cl)c1ccccc1 -1.11%
CCCCCCN1C(=O)CC[C@@]23C1=NC(C(=O)OC)=C(C(=O)OC)[C@@H]2N(Cc1ccccc1)c1ccccc13 2.94%
Cc1ccc(C(O)C2=CCCC2=O)cc1 (stereo not given) 0.988%
COc1ccc(C(O)C2=CCCC2=O)cc1 (stereo not given) -7.71%
CCOC(=O)NN=C1C[C@@H](O)[C@@H](O)[C@@H]2[C@H]3C(=O)N(c4ccc(F)cc4F)C(=O)[C@@H]3CC[C@H]12 -0.765%
CC1(OC(=O)CCc2ccccc2)C(=O)C=C2C=C(C3CC3)OC=C2C1=O (stereo not given) 6.31%
COC(=O)C(C(=O)OC)[C@H]1c2ccccc2[C@@H]2C(=C[C@@H](C)[C@H]3C(=O)N(c4ccccc4)C(=O)[C@H]32)N1C(=O)OC -0.907%
C=C(C#CCCO)CCN1C=C(C(=O)OCC)C(c2ccccc2)NC1=O (stereo not given) 0.705%
COC[C@H]1O[C@@H](c2c(OC)cc(OC)cc2OC)[C@H](OC)[C@@H](OC)[C@H]1OC 3.53%
COC(=O)CC=C[C@@H](C)[C@H](NC(=O)OC)c1ccccc1Br -1.78%
CC(=O)C1=CN(CCC=Cc2ccccc2)C(=O)NC1c1ccccc1 (stereo not given) -20.9%
O=P1(O)Oc2c(c(-c3ccccc3)cc3ccccc23)-c2c(-c3ccccc3)cc3ccccc3c2O1 -0.955%
CC(C)=CCCC(C)=CCON=C1C[C@@H](O)[C@@H](O)[C@@H]2[C@H]3C(=O)N(c4ccc(F)cc4F)C(=O)[C@@H]3CC[C@H]12 -2.53%
C=CCOC(=O)N[C@H](c1cccc(C(F)(F)F)c1)C(C(C)=O)C(C)=O -0.278%
CC1(C)O[C@H]2O[C@H]([C@H](O)CON=C3[C@H]4CCn5c(=O)n(-c6ccccc6)c(=O)n5[C@@H]4[C@H](O)[C@@H]4O[C@H]34)[C@H](O)[C@@H]2O1 -5.01%
COC(=O)C1=C(C)N(Cc2ccccc2)C(=NCCc2c[nH]c3ccccc23)NC1c1ccc(Br)cc1 (stereo not given) -10%
C[C@H]1[C@@H](C(=O)N2CCCC2)CC(=NOCc2ccccc2)C(=NOCc2ccccc2)C[C@H]1c1ccccc1 -29.8%
CCOC(=O)C1=C(CCl)NC(=O)N(C(C)=O)C1c1ccccc1 (stereo not given) -15.9%
CC[C@H](C)[C@@H](NC(=O)O[C@@H]1C(=O)c2cc(OC)ccc2O[C@H]1c1ccc(OC)c(Br)c1)C(=O)OC 4.24%
CCN(CC)CCCN=C1NC(c2ccccc2)C(C(=O)OC)=C(C)N1CC (stereo not given) 2.93%
C=CCOC(=O)C(C(C)=O)[C@@H](NC(=O)OC)c1ccc(F)cc1 (stereo not given in full) 0.575%
COC[C@H]1O[C@]2(c3ccccc3)CO[C@@H]1[C@@H](C=Cc1ccccc1)C2 -1.69%
C[C@@H]1[C@H](c2ccccc2)c2cc3ccccc3nc2C(=O)C[C@@H]1C(=O)N1CCCC1 1.19%
CC1(OC(=O)c2ccco2)C(=O)C=C2C=C(c3ccsc3)OC=C2C1=O (stereo not given) -3.11%
COC(=O)[C@H](COC(C)(C)C)NC(=O)O[C@@H]1C(=O)c2ccc(OC)cc2O[C@H]1c1cccc(C(F)(F)F)c1 0.731%
COC(=O)c1ccc(CN2C(=O)[C@]3(OCCC=C[C@@H]3C)c3ccccc32)cc1 0.727%
C[C@H]1CC[C@H]2C(=O)N(Cc3cccc([N+](=O)[O-])c3)C[C@H](O)CN2[C@H]1c1cccc(Br)c1 3.97%
CC1=CC[C@@H](COc2ccccc2)O[C@@]2(C1)C(=O)Nc1ccccc12 1.61%

Potency, inactive:
CCCCc1nc2c(c3c1C[C@H](C)OC3)CN(S(=O)(=O)c1ccccc1C(=O)OC)CC2
COC(=O)N1C(C)=Cc2ccccc2C1CC(C)=CC(C)=O (stereo not given)
CCCCc1cc2c(cn1)=C(OC(=O)C1CCCC1)C(C)(OC(=O)CC)C(=O)C=2 (stereo not given)
C[C@H]1Cc2c(COc3ccccc3)nc3c(c2CO1)CN(C(=O)C1CC1)CC3
COC(=O)CCC(=O)OC1(C)C(=O)C=C2C=C(C3CC3)N(CCc3c[nH]c4ccccc34)C=C2C1=O (stereo not given)
C[C@H]1Cc2c(-c3ccccc3)nc3c(c2CO1)CN(S(=O)(=O)c1ccc(Cl)c2nonc12)CC3
